Bioassay records as filed in PubChem.
In the library only some 21% were active in any assay of this set; here they are far more common.
Shiga toxin inh: blocks Shiga toxin action in Vero cells; Vero cells, Shiga toxin protein synthesis inhibition reporter; inhibition, % at 38.7 µM; 290,000 tested, 9.2% active; AID 2315; in the data active = inhibition mostly above about 28%, no sharp cut-off; inactive = mostly below about 43%
Pf growth 96h: inhibits malaria parasite growth, 96 h; P. falciparum luciferase reporter growth, 96 h; Potency, µM (highest dose often 28.7 µM), most hits filed as inhibitors; 320,000 tested, 6.9% active; active = well fitted inhibition curve with a large enough effect; inconclusive = small, poorly fitted or top-dose-only effect, or another doubt; inactive = no such curve, though single readings can be large or run the other way
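Erythrocytes infected with luciferase-expressing P. falciparum were dispensed at 2% hematocrit and 0.05% parasitemia (final), then incubated with compounds 96 hours at 37 C in 5% CO2. Luminescence after detection reagent addition reported growth.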
SARS PLP yeast: blocks SARS-CoV papain-like protease in a yeast assay; S. cerevisiae expressing SARS-CoV PLpro, growth rescue; 330,000 tested, 0.19% active; Potency, µM (titrated, usually from 32.9 µM), hits mostly activators; also: nearly all actives have a fitted effect of over 55% in size
Pf growth 48h: inhibits P. falciparum growth in the first generation, 48 h; P. falciparum luciferase growth in erythrocytes, 48 h; 310,000 tested, 5.9% active; Potency, µM (doses to about 28.7 µM), actives largely listed as inhibitors; active = well fitted inhibition curve with a large enough effect; inconclusive = small, poorly fitted or top-dose-only effect, or another doubt; inactive = no such curve, though single readings can be large or run the other way
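Luminescence readout; reporter = integrated firefly luciferase in P. falciparum. RBC culture at 2% hematocrit, 0.1% parasitemia final, 37 C/5% CO2; decreased signal taken as growth inhibition.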
NS1 function inh: blocks influenza NS1 protein function; AID 2326; Potency, µM (series often up to 46.1 µM); 270,000 tested, 0.4% active; also: actives are rising curves; nearly all actives have a fitted effect of over 50% in size
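OD600 was taken as the measure of yeast growth restored by compound in an NS1-expressing S. cerevisiae strain. Cells had been washed out of glucose medium and diluted 1:100 into galactose -URA medium, pH 6.0.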
Cycloheximide cs: affects cycloheximide protein synthesis inhibition readout, counter-screen. cell reporter, cycloheximide protein synthesis inhibition counterscreen. max response, %. 300,000 tested, 12% active. AID 2314; in the data active = max response mostly above about 13%, no sharp cut-off; inactive = mostly below about 14%; also: read at 38.3 µM for the half of the compounds with a filed dose
Each line names hits and unclear results; the compound was inactive in the other large screens. Unless noted, calls follow the shape of the full dose curve.

CCOC1=NN(c2ccccc2)C(=O)/C1=C\N(C)C	none (no result: NS1 function inh)
Cc1ccc(S(=O)(=O)c2cc3c(=O)n4ccccc4nc3n(Cc3ccco3)c2=N)cc1C	Pf growth 96h 12µM, Pf growth 48h inconclusive
CCC(=O)Nc1cccc(-n2nnnc2SCC(=O)NCc2ccco2)c1	Pf growth 96h inconclusive
O=C(NCC(=O)N(c1ccccc1F)C(C(=O)NC1CCCC1)c1cccnc1)c1ccco1 (centres undefined)	Pf growth 96h inconclusive
O=C(CSc1nc(-c2ccc(F)cc2)cc(C(F)(F)F)n1)NCc1cccs1	Pf growth 96h 3.3µM
O=C(NCC1CCCCC1)c1cccc([N+](=O)[O-])c1	Pf growth 96h inconclusive, Pf growth 48h 5.2µM
O=C(c1cccs1)N1N=C(c2ccccc2)CC1c1ccccc1 (centres undefined)	Pf growth 96h 2.6µM, Pf growth 48h inconclusive
CC[n+]1ccc(/C=C/c2ccc(N(C)C)cc2)c2ccccc21	Pf growth 48h 0.59µM
O=C1Nc2ccccc2S/C1=C/NCc1ccccc1Cl	none (no result: NS1 function inh)
CC(C)(C)OC(=O)C[C@H]1C/C=C\C[C@H](CC(=O)N[C@H](CO)Cc2ccccc2)C(=O)N[C@H](Cc2ccccc2)COC1=O	none (no result: Shiga toxin inh, Pf growth 96h, Pf growth 48h, NS1 function inh, Cycloheximide cs)
Cc1csc(NC(=O)c2ccc3c(=O)n4c(nc3c2)CCCCC4)n1	Shiga toxin inh 62.9, Cycloheximide cs 26.9
Cc1ccc(S(=O)(=O)N(C)c2ccc(C(=O)Nc3cccc(C)n3)cc2)cc1	none
CCOC(=O)c1cc(-c2ccco2)nc2c1c(C)nn2-c1cccc(Cl)c1	none
O=C(Cc1ccc(N(CCCl)CCCl)cc1)NC(Cc1ccc(Cl)cc1)C(=O)O (centres undefined)	none
Cc1ccccc1C(=O)N1CCC(C(=O)Nc2ccc(C(C)C)cc2)CC1	Pf growth 48h inconclusive
CC(C)c1ccc2c(c1)[C@H]1OCC[C@H]1[C@@H](c1cccs1)N2	Shiga toxin inh 59, Cycloheximide cs 70
CCS(=O)(=O)Nc1ccc2[nH]c(=O)[nH]c2c1	none (no result: NS1 function inh)
COc1cc2c(cc1OC)CN(Cc1ccccc1)CC2	Pf growth 96h inconclusive
COc1ccc(OCc2cc(C(=O)N3CCCCCC3)no2)c(Cl)c1	Shiga toxin inh 68, Cycloheximide cs 47
COc1ccc(N2CCN(C(=O)CCC(=O)N3CC(C)Oc4ccc(C)cc43)CC2)cc1 (centres undefined)	Pf growth 48h inconclusive
CCCCN(C(=O)C1CCCC1)c1c(N)n(Cc2ccccc2)c(=O)[nH]c1=O	none (no result: Shiga toxin inh, Pf growth 96h, Pf growth 48h, NS1 function inh, Cycloheximide cs)
CC(C)(C)c1c(Cl)c(O)c(-c2ccccc2)c(=O)n1-c1ccccc1	Pf growth 48h inconclusive
N#C/C(=C\Nc1ccc2c(c1)OCCO2)c1nc2ccccc2[nH]1	Pf growth 48h inconclusive, Cycloheximide cs 60 (no result: Pf growth 96h)
CCc1nnc(NC(=O)c2nc(S(=O)(=O)Cc3ccccc3)ncc2Cl)s1	Shiga toxin inh 114, NS1 function inh inconclusive, Cycloheximide cs 75
CCOc1ccc(N2CC(C(=O)N3CCc4ccccc43)CC2=O)cc1 (centres undefined)	none
O=[N+]([O-])c1cccc(Cl)c1N1CCOCC1	Pf growth 96h inconclusive
c1cnc2c(OCc3nc4ccccc4[nH]3)cccc2c1	Shiga toxin inh 78, Pf growth 96h 8.3µM, Cycloheximide cs 62
CCOC(=O)Cn1nnnc1CN(Cc1ccc(OC)cc1)Cc1cc2cc(CC)ccc2[nH]c1=O	Pf growth 96h inconclusive, SARS PLP yeast inconclusive (no result: Pf growth 48h)
Cc1ccc2[nH]c3nc(N/N=C/c4cccc(O)c4)nnc3c2c1	Pf growth 96h inconclusive
CCOC(=O)CSC1=NC(=O)/C(=C/c2ccc(OC)cc2)S1	Shiga toxin inh 61.4, Cycloheximide cs 22.1
CCOC(=O)C1(Cc2ccccc2)CCN(Cc2cn(CC(=O)OC)c3ccccc23)CC1	Pf growth 96h 5.22µM, Pf growth 48h inconclusive
Nc1c(C(=O)N2CCOCC2)sc2nc3c(cc12)CCC3	Shiga toxin inh 68, Cycloheximide cs 26
Cc1cc(C(=O)Cn2nc(C(=O)O)c3ccccc3c2=O)c(C)n1CC(F)(F)F	Shiga toxin inh 189, Cycloheximide cs 36 (no result: NS1 function inh)
COc1ccc(-c2cc(C(=O)N3CCC3)c3ccccc3n2)cc1OC	Pf growth 48h inconclusive (no result: Shiga toxin inh, NS1 function inh, Cycloheximide cs)
